Source: PubChem (National Center for Advancing Translational Sciences (NCATS))
Rows were chosen to be rich in hits. Some 8.8% of all compounds tested hit in one or more screens of this group.
KB-3-1 tox = KB-3-1 parental cell cytotoxicity; KB-3-1 viability, CellTiter-Glo ATP luminescence, 72 h; Potency, µM (titrated, usually from 46.1 µM), hits mostly cytotoxic; 1.4% of 400,000 active; also: potency is read from the fitted curve at half-maximal effect; nearly all actives have a fitted effect of over 60% in size
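Cells are dispensed, compounds pinned in, plates held at 37 °C for 72 h, then CellTiter-Glo is added and luminescence read after 10 minutes. Cell line: parental KB-3-1 in phenol-red-free DMEM, 10% FBS.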
HT1080 IDH1KD tx = kills HT-1080 cells with IDH1 knockdown; HT-1080 IDH1 knockdown viability, ATP luminescence, 48 h; Potency, µM (top dose mostly 46.1 µM), for the others: top-dose activity, negative = toxicity, usual class: cytotoxic; AID 686971; 2% of 360,000 active;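 also: potency is read from the fitted curve at half-maximal effect; 0% = DMSO wells and -100% = cell-free medium wells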
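Using the IDH1-knockdown HT-1080 line run in the same batch and compound series as the NT line, viability after 48 h at 37 °C was determined by CellTiter-Glo luminescence and expressed as % activity.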
HT1080NT lethal = kills 2HG-producing HT-1080-NT fibrosarcoma cells; 1.6% of 360,000 active; AID 686970; HT-1080-NT fibrosarcoma viability, CellTiter-Glo ATP luminescence, 48 h; Potency, µM (series often up to 46.1 µM), inactives show at the top dose activity, negative = less viability, actives largely listed as cytotoxic;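 also: NT is the 2HG producing partner of a matched IDH1 knockdown line; potency is read from the fitted curve at half-maximal effect; 0% = DMSO-treated cells and -100% = media-only wells without cells; nearly all actives have a fitted effect of over 55% in size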
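HT-1080-NT; 750 cells/well; 5% FBS RPMI; 48 h compound, 37 degrees C; CellTiter-Glo luminescence; curve fitting and curve-class assignment.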
KB-V1 MDR tox = kills drug-selected multidrug resistant KB-V1 cells | KB-V1 MDR cells viability, CellTiter-Glo, 72 h | Potency, µM (titrated, usually from 46.1 µM), actives largely listed as cytotoxic | 3.4% of 400,000 active | AID 1347076; also: potency is read from the fitted curve at half-maximal effect; nearly all actives have a fitted effect of over 60% in size
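Drug-selected KB-V1 cells, grown in DMEM lacking phenol red with 10% FBS, receive compound titrations; after three days at 37 degrees C, surviving cell ATP is quantified by CellTiter-Glo luminescence and responses normalized and curve-fitted.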
IL-1B inflam inh = blocks inflammasome-driven IL-1 beta release. THP-1 LPS/ATP IL-1B secretion, AlphaLISA, 16 h; stronger effect = lower value. activity change, % at 57.5 µM. 4.7% of 360,000 active. AID 743279; in the data active = activity change below about -50%; inconclusive = mostly about -30% to -49%
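THP-1 cells pretreated 1 hr with compounds (up to 57.5 uM final), then stimulated with LPS (250 ng/mL final) plus ATP (1.25 mM final); secreted IL-1B measured by AlphaLISA after 16 hr, decreased signal indicating inhibition.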
Active calls of the source: *; i = inactive; ? = inconclusive; nt = no result given; [ ] = dose if it differs, or a comment. Unless noted, calls follow the shape of the dose curve; as a rule, active = well fitted curve in the direction sought with a large enough effect; inconclusive = small, poorly fitted or top-dose-only effect, or another doubt; inactive = no such curve, though single readings can be large; an effect the other way counts as inactive or inconclusive. Unless noted, % is scaled to controls: 0 for no effect and ±100 for the full control effect.

SMILES	KB-3-1 tox	HT1080 IDH1KD tx	HT1080NT lethal	KB-V1 MDR tox	IL-1B inflam inh
CCOc1ccc(CCNC(=O)c2ccc3c(c2)N(Cc2ccc(F)cc2)CCS3)cc1	i	nt	nt	?	nt
COc1ccc(S(=O)(=O)c2c(Nc3c(C)cccc3C)sc(C(=O)c3ccc4c(c3)OCO4)c2N)cc1	3.7µM*	nt	nt	?	nt
O=[N+]([O-])/C=C\c1ccc(N2CCOCC2)cc1	?	15µM*	21µM*	?	-80*
CN(C)CCNC(=O)c1cccc(-c2cnc3c(NC=O)cc(-c4ccc(F)cc4)cn23)c1	i	23µM*	?	i	-8
S=C(NCc1ccc2c(c1)OCO2)NC1CC1	i	-5%	-8%	i	-8
Cc1c(Cl)c([N+](=O)[O-])nn1CCCC(=O)Nc1c(C)n(C)n(-c2ccccc2)c1=O	i	12%	7%	i	4
O=C(N/N=C\c1cccc(Cl)c1)c1ccc(Cn2cc(Br)c([N+](=O)[O-])n2)o1	?	-20%	-21%	21µM*	-28
CCCOCCOC(=O)c1[nH]c2c(c1C)C(=O)CC(c1cc(OC)ccc1OC)C2 (stereo not drawn)	5.8µM*	4.1µM*	5.8µM*	5.8µM*	-72*
Cc1cc(N2CCN(S(=O)(=O)c3ccc(Cl)c(Cl)c3)CC2)c2ccccc2n1	21µM*	?	?	?	-12
O=C(Nc1ccc(F)cc1)c1ccc(CN2CCc3ccccc3C2)cc1	?	-6%	0%	5.8µM*	16
CN1C[C@@H]2[C@@H]3C(=O)N(C)C(=O)[C@@H]3[C@](Cc3ccccc3)(C1=O)N2C(=O)c1ccccc1	?	9%	8%	?	50
Cc1nn(C)c(C)c1NC(=O)CCl	12µM*	?	?	i	?
CSc1nc2ccc(NC(=O)c3ccccn3)cc2s1	i	12µM*	15µM*	?	-11
CN(C)CC(c1ccccc1)c1ccccc1	i	10%	17%	i	nt
C/C(=N\NS(=O)(=O)c1cccc([N+](=O)[O-])c1)c1cccnc1	i	5%	0%	i	13
CC(=O)Nc1ccc(Nc2cc(C)nc3c(-c4ccccc4)cnn23)cc1	?	13µM*	15µM*	16µM*	-21
O=C(CCCCC(=O)NN=Cc1ccccc1O)NN=Cc1ccccc1O	?	6.5µM*	?	i	123
CCOC(=O)c1c(O)c2cc(Cl)ccc2n(CC)c1=O	i	8%	6%	i	nt
COC(=O)[C@]1(Cc2ccccc2)N[C@H](c2ccc(SC3CCCCC3)c(OC)c2)[C@@H]2C(=O)N(C)C(=O)[C@@H]21	?	0%	23%	i	-10
CNCc1cc(Br)c(OCC(=O)Nc2ccccc2OC)c(OC)c1	i	?	?	i	-62*
O=C(Cc1cccc(C(F)(F)F)c1)OCN1C(=O)c2ccccc2C1=O	i	8%	17%	i	11
CC1=CC(=O)C(C(C)C)=C/C1=N/OS(=O)(=O)c1ccccc1	?	5.8µM*	8.2µM*	21µM*	-101*
CN(c1ccccc1C(=O)NCc1ccco1)S(C)(=O)=O	i	15%	19%	i	23
CCOc1ccc(CCN2C(=S)N([C@@H](Cc3ccc(O)cc3)CN3CCC[C@@H]3CN3C(=S)NC[C@@H]3CC(C)C)C[C@@H]2Cc2ccc(O)cc2)cc1	?	21µM*	16µM*	i	0
Cc1nc2cc(C)c(C)cc2s1	i	14%	17%	i	-5
SMILES	KB-3-1 tox	HT1080 IDH1KD tx	HT1080NT lethal	KB-V1 MDR tox	IL-1B inflam inh
CN1CCN(c2oc(-c3ccc(OCc4ccc(Cl)cc4)cc3)nc2C#N)CC1	i	nt	nt	i	nt
CCOc1ccccc1Oc1cn[nH]c1-c1ccc(O)cc1O	i	-1%	-21%	i	11
CC(Sc1nc2ccccc2n1C)C(=O)NC(c1ccccc1)c1ccccc1 (stereo not drawn)	i	-1%	1%	8.2µM*	-8
Cc1nn(CCc2nn[nH]n2)c2nc(-c3ccc(C4CCCCC4)cc3)cc(C(F)(F)F)c12	i	?	23µM*	i	-105*
Cc1ccc2nc(NC(=O)C3CCN(S(=O)(=O)c4cccs4)CC3)sc2c1	?	?	?	4.6µM*	-76*
N#CC1=C(N)Oc2n[nH]c(-c3cccs3)c2C1C1C=CCCC1 (stereo not drawn)	i	3%	-16%	i	-94*
CCOC(=O)N1CCN(C(=O)/C=C/c2cccc([N+](=O)[O-])c2)CC1	i	0%	0%	i	48
Cc1nc(CS(=O)c2ccc(Cl)cc2)cc(NCc2ccc(Cl)cc2Cl)n1 (stereo not drawn)	?	?	?	?	-77*
Cn1nnnc1Sc1ncnc2scc(-c3cccc(S(C)(=O)=O)c3)c12	21µM*	nt	nt	?	nt
CCn1c(SCC(=O)Nc2ccc(N3CCOCC3)cc2)nnc1-c1ccc(OC)cc1	i	6%	7%	16µM*	55
COc1ccc2oc(=O)cc(-c3cc4cccc(OC)c4o3)c2c1	i	3%	8%	i	26
COc1ccc(C(=O)C(/C=N/O)=N/Nc2ccc(F)cc2)cc1	i	-16%	-11%	i	38
NCCNc1ccc([N+](=O)[O-])c(Sc2nc3ccccc3[nH]2)c1	i	-21%	0%	i	-6
O=C(Nc1cccnc1)C1(F)C(F)(F)C(F)(F)C(F)(F)C(F)(F)C1(F)F	i	1%[9.24 µM]	13%	i	-67*
CCOC(=O)c1cnc2ccc(OCC)cc2c1Nc1ccc(OCc2ccccc2Cl)cc1	i	nt	nt	i	nt
Cc1ccc2nsnc2c1NC(=O)CCl	i	?	?	i	-24
Cc1ccc(NC(=O)c2ccc(OC(F)(F)F)cc2)cc1S(=O)(=O)N(C)C	23µM*	-28%	-24%	?	5
CC1NS(=O)(=O)c2cc([N+](=O)[O-])ccc21 (stereo not drawn)	i	9%	19%	i	16
Cc1cc(C)cc(NS(=O)(=O)c2ccc(NC(=O)c3ccccc3C(=O)O)cc2)c1	i	5%	2%	i	0
Cc1ccc(NC(=O)COC(=O)c2c(C)nn(-c3ccccc3)c2C)cc1	i	-1%	-1%	i	-19
Cc1cc2nc3ccc(=[N+](C)C)cc-3sc2cc1N	?	4.1µM*	8.2µM*	16µM*	-17
CCOC(=O)CNC(=O)c1cc2c(=O)oc3ccccc3c2s1	i	nt	nt	i	nt
Cc1cc(O)c(C(C)C)cc1NC(=O)Nc1cc(Cl)ccc1Cl	i	-11%	-19%	i	25
